Source: PubChem
HCMV inh – blocks human cytomegalovirus replication | HFF cells, HCMV-luciferase reporter, 72 h; active compounds read low | activity change, negative = inhibition, % at 57.5 µM | actives 4.5% (n = 410,000) | AID 1259415; in the data active means activity change below about -60%; inconclusive means no clear call, values can overlap the other calls; inactive means above about -39%
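Inhibition of viral replication was scored as loss of reporter luminescence in HFFs infected with HCMV-luciferase (MOI 1 PFU/cell) for 72 h; compounds tested at 2 doses, normalized to buffer and Salinomycin controls.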
Cycloheximide cs – counter-screen for Shiga toxin inhibitors: cycloheximide protein synthesis inhibition. max response, %. actives 12% (n = 300,000). AID 2314. cell reporter, cycloheximide protein synthesis inhibition counterscreen; in the data active means max response mostly above about 13%, no sharp cut-off; inactive means mostly below about 14%; further: read at 38.3 µM for the half of the compounds with a filed dose
Shiga inhibitor – Shiga toxin inhibition; Vero cells, Shiga toxin protein synthesis inhibition reporter; inhibition, % at 38.7 µM; actives 9.2% (n = 290,000); in the data active means inhibition mostly above about 28%, no sharp cut-off; inactive means mostly below about 43%
Pf growth 48h – P. falciparum growth inhibition at 48 hours (one generation); P. falciparum luciferase growth in erythrocytes, 48 h; actives 5.9% (n = 310,000); Potency, µM (top dose mostly 28.7 µM), most hits filed as inhibitors; AID 504832
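Compounds are pin-transferred into medium, infected erythrocytes (2% hematocrit, 0.1% parasitemia final) are added, and plates sit one parasite generation at 37 C in 5% CO2. Detection reagent is then added and luminescence measured.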
Pf growth 96h – P. falciparum growth inhibition at 96 hours; P. falciparum luciferase reporter growth, 96 h; Potency, µM (top dose mostly 28.7 µM), actives largely listed as inhibitors; actives 6.9% (n = 320,000); AID 504834
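Luminescence readout: decreased luciferase signal marks inhibited growth of reporter-expressing P. falciparum in infected red cells (2% hematocrit, 0.05% parasitemia final), exposed to compound two generations (96 h, 37 C, 5% CO2).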
A number is an active result; - = inactive; ? = inconclusive; . = not tested or not shown; + = active, no number; [ ] = dose if it differs, or a comment. Only some compounds are listed: those with a hit (about 20% of all), similar ones and a draw of the others. Unless noted, the call rests on the fitted dose curve; in most records, active means well fitted inhibition curve with a large enough effect; inconclusive means small, poorly fitted or top-dose-only effect, or another doubt; inactive means no such curve, though single readings can be large or run the other way.

SMILES	HCMV inh	Cycloheximide cs	Shiga inhibitor	Pf growth 48h	Pf growth 96h
O=C(Nc1ccc2nsnc2c1)N1CCCCCC1	-	42.5	-	.	-
O=C(O)c1ccc(/C=C/c2nc3ccccc3c(=O)[nH]2)cc1	?	-	-	.	-
CNc1c([N+](=O)[O-])cnn1-c1ccc(C)cc1	-	-	-	3.29µM	?
CC(C)Cc1nnc(NS(=O)(=O)c2ccc([N+](=O)[O-])cc2)s1	-	-	.	-	?
CC(Nc1ccc(N2CCOCC2)cc1)C(=O)N1c2ccccc2CC1C (configuration not stated)	-	-	-	?	?
CCCCCCCc1nc2sc3c(c2c(=O)n1N)CC(C)(C)OC3	-	-	-	-	-
COc1ccc(NS(=O)(=O)c2cccc(NC(=O)CCC(=O)c3ccc(Cl)cc3)c2)cc1	-83	-	-	-	?
O=C(CSc1ncn[nH]1)Nc1ccc2c(c1)CCC2	-	20	-	-	-
CCOc1ccc(CN2CCNC(=O)C2CC(=O)NCCc2cnccn2)cc1 (configuration not stated)	-	-	-	-	-
Brc1ccc(-c2cn3cccnc3n2)cc1	-	35.2	75.2	-	.
CN(C(=O)c1ccccc1)c1nc2ccccc2s1	-	46	74	-	-
CC(=O)Nc1ccc(NC(=O)CCC(=O)OCC(=O)c2ccc(F)cc2)cc1	-	-	-	-	-
Cc1ccc2c(c1)N(CC(=O)NCCCN1CC(C)CC(C)C1)C(=O)c1cccnc1O2 (configuration not stated)	-	-	-	-	-
CC(C)C[C@@H](CO)N(Cc1ccccc1)S(=O)(=O)N(Cc1ccccc1)[C@H](CO)CC(C)C	.	.	.	4.65µM	?
COc1ccc(O)c(C(=O)c2cc(C(=O)NCCc3ccccc3)c(=O)n(CCc3ccccc3)c2)c1	-	32	-	?	?
O=C(c1cccc(F)c1)N1CCN(Cc2ccco2)CC1	-	-	-	-	6.6µM
COc1ccc(CNC(=O)CNC(=O)c2ccc(Br)o2)cc1OC	-	-	-	-	-
O=C(c1cc(-c2ccccc2)nn1-c1ccccc1)N1CCN(S(=O)(=O)c2c(F)cccc2F)CC1	-	.	.	?	?
CCCCCCCCCCCCCCCCCC[N+](C)(C)CCC[Si](OC)(OC)OC	.	.	.	-	-
COc1cccc(/C=N/NC(=O)C(C)n2nc(C)c([N+](=O)[O-])c2C)c1O (configuration not stated)	-	34.8	-	?	?
CCC[C@@H](CN[C@@H](CNC)C(C)C)NCCCCc1ccccc1	?	-	-	?	12µM
CCNC(=S)N(CCc1c(C)[nH]c2ccc(F)cc12)Cc1cccnc1	-	-	-	.	-
COc1cc(/C=C/c2nc3ccccc3c(=O)[nH]2)ccc1O	-	.	.	.	.
CCC(C)NCC(O)(c1ccc(Cl)cc1)c1ccc(Cl)cc1 (configuration not stated)	-	-	-	?	2.94µM
COc1ccccc1-c1coc2c(CN3CCOCC3)c(O)ccc2c1=O	-	-	-	?	-
SMILES	HCMV inh	Cycloheximide cs	Shiga inhibitor	Pf growth 48h	Pf growth 96h
CC(C)C(=O)N1CCN(c2nc(-c3ccc(Cl)cc3)cs2)CC1	-70.4	-	-	-	-
Nc1nnc(SCc2cccc(C(F)(F)F)c2)s1	-	11	-	-	-
Nc1c(-c2ccc(Cl)cc2)cnn1C1CCS(=O)(=O)C1 (configuration not stated)	-	-	-	-	.
CCCCN1CC(c2nc3ccccc3n2CCCCOc2c(C)cccc2C)CC1=O (configuration not stated)	-	.	.	.	.
Cc1cccc(C)c1NC(=O)C(c1ccccc1F)n1c(=O)c(-c2cc3ccccc3[nH]2)nc2ccccc21 (configuration not stated)	-	.	.	.	.
Fc1ccc(Nc2cncc(-c3ccsc3)c2)cc1Cl	-	.	.	.	.
COc1ccc(Cl)cc1NC(=O)CN(C)CC(=O)Nc1cc(OC)c(OC)c(OC)c1	-	-	-	15µM	?
Cc1ccc(NC(=O)c2cc(C)nc3ccccc23)cc1	-	-	-	-	?
COc1ccc(-n2nc3cc(C)c(N)cc3n2)cc1Cl	-	40	39	-	-
CCN1CCN(c2ccc(Cl)cc2NC(=O)c2ccc(-n3nc(C)cc3C)cc2)CC1	-	.	.	4.1µM	?
Cc1cc(C)n2c(Nc3ccc4c(c3)OCCO4)c(-c3ccc(C)o3)nc2n1	-	-	-	.	5.9µM
CCOC(=O)c1cccc(NC(=O)c2cc3sccc3n2C)c1	-	39	46	-	.
COc1ccc(OC)c(C2=NOC(C(=O)Nc3ccc4c(c3)OCCO4)C2)c1 (configuration not stated)	-	-	-	-	-
COc1cccc(Cn2c(=O)n(-c3cc(C)cc(C)c3)c(=O)c3oc4ccccc4c32)c1	-	.	.	.	.
O=C1c2oc3ccc(Cl)cc3c(=O)c2C(c2cccnc2)N1Cc1ccco1 (configuration not stated)	.	-	-	-	-
CC1(C)CC(=O)C2=C(C1)c1c(ccc3ccccc13)NC2c1ccco1 (configuration not stated)	-	-	-	?	.
Cc1ccc(NC(=O)CCCc2ccccc2)c([N+](=O)[O-])c1	-	32	35	-	-
CCN(C)C(=O)C1=COC2=NC(=O)N(Cc3ccccc3)CCN12	-	.	.	.	.
COc1ccc(CCC(=O)NCCOc2ccc(Cl)cc2)cc1	-	31.7	-	-	-
CS(=O)(=O)c1ccc(Cl)c(NC(=O)c2cc(S(=O)(=O)N3CCOCC3)ccc2N2CCCC2)c1	-	.	.	?	13µM
O=C(N/N=C/C(Cl)=C/c1ccccc1)c1ccncc1	-	-	-	?	?
CSc1cccc(CNC(=O)C2CCC(=O)N(CCCN3CCCC3=O)C2)c1 (configuration not stated)	-	-	-	-	-
C=CCN(CC=C)C(=O)C1CCN(Cc2ccc(OCc3ccccc3)cc2)CC1	-	18	.	?	-
Oc1ccc(F)cc1-c1cc(-c2ccc3c(c2)OCCO3)n[nH]1	-	42	90	-	.
O=C(CCNS(=O)(=O)c1ccc(OC(F)(F)F)cc1)Nc1cccc(S(=O)(=O)N2CCCC2)c1	-	.	.	.	.
SMILES	HCMV inh	Cycloheximide cs	Shiga inhibitor	Pf growth 48h	Pf growth 96h
Cc1ccc(-c2cc(C(F)F)n3ncc(C(=O)N4CCN5CCCC5C4)c3n2)cc1 (configuration not stated)	?	-	-	11.7µM	.
Nc1nonc1-c1noc(CCCOc2ccc(Cl)cc2Cl)n1	-	-	-	-	5.2µM
O=c1oc2cc(Cl)ccc2n1CSc1nc2ccccc2s1	-	31	58	.	?
CC1CN(C(=O)CCNC(=O)c2ccc(Br)cc2)CC(C)O1 (configuration not stated)	-	.	.	-	-
CCOC(=O)C1CCCN(C2=NC(=O)/C(=C/c3ccc(O)c(OCC)c3)S2)C1 (configuration not stated)	-	-	-	?	-
Cn1nc(C(F)(F)F)c(C(=O)Nc2ccc(F)cc2F)c1Sc1cccc(Cl)c1	-	-	-	?	?
CCOC(=O)C1(Cc2cccc(F)c2)CCN(Cc2nc(CC)[nH]c2C)CC1	-	-	-	3.3µM	-
COC(=O)CN(C)C(=O)c1ccc(OC)c(OC2CCN(C(C)C)CC2)c1	-	23.5	30.3	-	?
COc1ccc([N+](=O)[O-])c(S(=O)(=O)c2ccc(Cl)cc2)n1	-100.5	-	-	-	-
O=C(c1cccc(Cl)c1)N1CCC(c2nc3c(nnn3Cc3ccc(F)cc3F)c(=O)[nH]2)CC1	-	.	.	.	.
O=S(=O)(c1cccc(Cl)c1)N1CCCC1	-106.7	-	-	-	-
